# Results taken from PubChem BioAssay (Tox21).
# Calls of active or inactive are those of the source. Calls follow the shape of the dose curve; as a rule, active = well fitted curve in the direction sought with a large enough effect in the repeat runs; inconclusive = weak or mixed curves; inactive = flat fitted curve, though single readings scatter.
# Test: qHTS assay to test for compound auto fluorescence at 535 nm (green) in HepG2 cell free culture (AID 720686)
# Details: Cell-free medium, green autofluorescence 485/535 nm; series mostly up to 91.3 µM
row,Structure (SMILES),outcome
1,NCCCN1CCN(CCCN)CC1,inactive
2,CCCOCCC,inactive
3,CCCCNC(=S)NCCCC,inactive
4,OCCN(CCO)CCN(CCO)CCO,inactive
5,CC(C)C1=CC2=CC[C@@H]3[C@](C)(CCC[C@@]3(C)C(=O)O)[C@H]2CC1,inactive
6,NC/C=C/C(=O)O,inactive
7,COc1ccccc1N1CCN(CCCNc2cc(=O)n(C)c(=O)n2C)CC1,inactive
8,CCN1CC(CCN2CCOCC2)C(c2ccccc2)(c2ccccc2)C1=O (stereo not given),inactive
9,C[C@@H]1CN(c2c(F)c(N)c3c(=O)c(C(=O)O)cn(C4CC4)c3c2F)C[C@H](C)N1,inactive
10,CCOC(=O)c1ccccc1O,inactive
11,CC(=O)N[C@@H](CC(C)C)C(=O)O,inactive
12,CC(C)CC(=O)OCc1ccccc1,inactive
13,CC/C=C\CCOC(=O)CCCCC,inactive
14,Cc1ccc(C=O)s1,inactive
15,FC(F)(F)C(Cl)(Cl)Cl,inactive
16,CN(C)Cc1ccccc1,inactive
17,CC(C)c1ccccc1,inactive
18,O=Cc1ccc(F)c(Br)c1,inactive
19,CCOC(=O)C(Br)c1ccccc1 (stereo not given),inactive
20,CCCC1CCC(=O)O1 (stereo not given),inactive
21,CN1CCN(c2c(F)cc3c(=O)c(C(=O)O)cn4c3c2SCC4)CC1,inactive
22,O=c1[nH]cnc2c1ncn2[C@@H]1O[C@H](CO)[C@@H](O)[C@H]1O,inactive
23,CCOC(=O)[C@H](CCc1ccccc1)N[C@@H](C)C(=O)N1Cc2cc(OC)c(OC)cc2C[C@H]1C(=O)O,inactive
24,CC(C)C(=O)OC/C=C/c1ccccc1,inactive
25,COc1nc(C)nc(NC(=O)NS(=O)(=O)c2ccccc2OCCCl)n1,inactive
